Assay results published in PubChem BioAssay.
For some assays here: Results with a measured potency or affinity are listed apart. Activity calls are given as the source filed them.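 The calls were made as follows, unless noted: active = primary screen hit whose calcium fluorescence ratio, in both repeats, exceeds the weak agonist control mean by 3 SD; inactive = the rest.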

What was measured:
[1] = test system: TRPC4 beta (transient receptor potential cation channel C4), mouse; assay: activators of mouse TRPC4 channel, confirmation, cell-based, Fluo4 calcium, HEK293 TRPC4beta/mu-opioid, duplicates, 10 µM (AID 2426;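 active = fluorescence ratio normalized to control raised more than 50% in primary screen plus both repeat runs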;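 also: percent rise of integrated ratio over buffer wells lacking compound which define 0%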); conditions: Fluo4 calcium fluorescence, at 10 µM; active compounds read high
[2] = test system: transient receptor potential cation channel C4 beta (TRPC4), mouse; assay: activators of mouse TRPC4 channel, confirmation, cell-based, second round, Fluo4, HEK293 TRPC4beta/mu-opioid, 1 µM (AID 2461;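 active = primary screen active and over 50% activation in each of two duplicate runs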;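 as to activation: 0% = wells without test compound as baseline of integrated fluorescence ratio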); conditions: Fluo4 calcium fluorescence, at 1 µM; active compounds read high
[3] = test system: TRPC4 (transient receptor potential cation channel C4 beta), mouse; assay: positive allosteric modulators of mouse TRPC4, confirmation, cell-based, second round, Fluo-4, HEK293 TRPC4beta/mu-opioid, 1 µM (AID 2554;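 active = primary screen hit whose fluorescence ratio, in both repeats, exceeds the weak agonist control mean by 3 SD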); conditions: DAMGO EC20, Fluo-4 calcium flux, at 1 µM; active compounds read high
[4] = test system: TRPC4 beta (transient receptor potential cation channel C4), mouse; assay: positive allosteric modulators of mouse TRPC4, confirmation, cell-based, Fluo-4, HEK293 TRPC4beta/mu-opioid (AID 2555); conditions: DAMGO EC20, Fluo-4 calcium flux, at 10 µM; active compounds read high
[5] = target: Short transient receptor potential channel 4 (Mus musculus) (UniProt Q9QUQ5); assay: inhibitors of mouse TRPC4 channel, confirmation, cell-based, Fluo4, HEK293 TRPC4beta/mu-opioid (AID 2636;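 active = calcium signal cut by more than 3 SD below the full-agonist control yet still positive, in both repeats and the earlier primary screen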); conditions: DAMGO, Fluo4 calcium flux, at 10 µM; active compounds read high
[6] = target: Short transient receptor potential channel 4 (Mus musculus) (UniProt Q9QUQ5); assay: inhibitors of mouse TRPC4 channel, confirmation, cell-based, second round, Fluo4, HEK293 TRPC4beta/mu-opioid, 1 µM (AID 2637;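 active = calcium signal ratio cut to more than 3 SD under the fully stimulated control mean yet still positive, in both repeats and the primary screen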); conditions: Fluo4 calcium flux, DAMGO, at 1 µM; active compounds read high
[7] = target: Short transient receptor potential channel 4 (Mus musculus) (UniProt Q9QUQ5); assay: TRPC4 positive allosteric modulators, dose response, cell-based, HEK293 TRPC4/mu-opioid, Fluo-4 calcium, EC20 DAMGO (AID 434941;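 active = earlier screen potentiator hit that boosts the TRPC4 ion channel at some dose, with a dose response; inactive = no potentiation, no dose response, or not a prior hit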;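 also: calcium entry triggered by an EC20 dose of DAMGO at the co-expressed mu-opioid receptor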)
[8] = target: Short transient receptor potential channel 4 (Mus musculus) (UniProt Q9QUQ5); assay: mouse TRPC4 channel inhibitors, dose response, cell-based, HEK293 TRPC4/mu-opioid, Fluo-4 calcium (AID 434942;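 active = primary screen inhibitor hit that blocks the TRPC4 channel at some tested dose, yielding a dose curve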)
[9] = target: Short transient receptor potential channel 6 (Mus musculus) (UniProt Q61143); assay: inhibition of mouse TRPC6 channel, confirmation, selectivity assay for TRPC4 inhibitor project, cell-based, HEK293, membrane potential dye, duplicate (AID 434948;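 active = active in primary screen and both duplicates, each dropping signal beyond three positive-control SD with fluorescence still positive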); conditions: HEK293 TRPC6, membrane potential dye fluorescence, at 10 µM, stimulated with maximal-effect acetylcholine; active compounds read high
[10] = target: Short transient receptor potential channel 6 (Mus musculus) (UniProt Q61143); assay: activation of mouse TRPC6 channel, confirmation, selectivity assay for TRPC4 activator project, cell-based, HEK293, membrane potential dye, duplicate (AID 434950;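 active = membrane potential signal rise above negative control mean plus 3 SD in both duplicates, also active in the earlier TRPC4 screen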;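 as to activation: 0% = buffer only wells and 100% = acetylcholine maximal-effect wells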); conditions: HEK293 TRPC6, membrane potential fluorescence, at 10 µM; active compounds read high
[11] = target: Short transient receptor potential channel 6 (Mus musculus) (UniProt Q61143); assay: TRPC6 potentiation by TRPC4 potentiator hits, confirmation, selectivity assay for TRPC4 potentiator project, HEK293 cells, membrane potential dye, duplicate (AID 434952;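 active = compound raising the membrane signal above positive-control mean plus 3 SD in both repeats, and a primary screen hit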); conditions: HEK293 TRPC6, membrane potential dye fluorescence, at 10 µM, maximal acetylcholine added after compound; active compounds read high
[12] = target: Short transient receptor potential channel 4 (Mus musculus) (UniProt Q9QUQ5); assay: calcium flux activators in TRPC4/5HT1a cells, counter-screen for TRPC4 activator project, cell-based, second counter screen, HEK293 TRPC4/5HT1a, Fluo-4 (AID 434977;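 active = calcium signal rise above buffer-control mean plus 5 SD in both duplicates, and also a hit in the primary screen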;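 as to activation: plate controls were assay buffer for no effect and maximal serotonin response for full effect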); conditions: Fluo-4 calcium flux, at 10 µM; active compounds read high
[13] = calcium flux inhibitors in TRPC4/5HT1a cells, confirmation, counter-screen for TRPC4 inhibitor project, cell-based, second counter screen, HEK293 TRPC4/5HT1a, Fluo-4 (AID 434978;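 active = primary screen active whose calcium signal fell more than 3 SD beyond the full-serotonin control mean in both duplicate plates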;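 also: serotonin given first at submaximal then at maximal dose after compound preincubation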); conditions: Fluo-4 calcium flux, at 10 µM, serotonin added to trigger calcium flux; active compounds read high
[14] = test system: TRPC4 (mouse), co-expressed with 5HT1a in HEK293; assay: calcium flux potentiators in TRPC4/5HT1a cells, confirmation, counter-screen for TRPC4 potentiator project, cell-based, second counter screen, HEK293 TRPC4/5HT1a, Fluo-4 (AID 434979;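 active = signal rise over 3 SD above mean of control wells given weak agonist, in both repeats and first screen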); conditions: Fluo-4 calcium flux, at 10 µM, serotonin added at its EC20 dose; active compounds read high
[15] = calcium flux activation in mu-opioid HEK293 cells, confirmation, counter-screen for TRPC4 activator project, cell-based, HEK293 mu-opioid receptor line (AID 449723;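 active = hit in primary screen, with calcium signal over 5 SD above buffer well mean in both duplicates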;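 also: counter screen cells carry the mu-opioid receptor alone and lack TRPC4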); conditions: Fluo-4 calcium fluorescence, at 10 µM; active compounds read high
[16] = calcium flux enhancement in mu-opioid HEK293 cells, confirmation, counter-screen for TRPC4 allosteric potentiator project, cell-based, HEK293 mu-opioid receptor line (AID 449724;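 active = calcium signal rise more than 3 SD above the low-dose agonist control mean, in both duplicate plates and the primary screen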); conditions: Fluo-4 calcium flux, at 10 µM, compound added before EC20 DAMGO stimulus; active compounds read high

Short transient receptor potential channel 6 (Mus musculus), sequence (Q61143 whole entry, looked up): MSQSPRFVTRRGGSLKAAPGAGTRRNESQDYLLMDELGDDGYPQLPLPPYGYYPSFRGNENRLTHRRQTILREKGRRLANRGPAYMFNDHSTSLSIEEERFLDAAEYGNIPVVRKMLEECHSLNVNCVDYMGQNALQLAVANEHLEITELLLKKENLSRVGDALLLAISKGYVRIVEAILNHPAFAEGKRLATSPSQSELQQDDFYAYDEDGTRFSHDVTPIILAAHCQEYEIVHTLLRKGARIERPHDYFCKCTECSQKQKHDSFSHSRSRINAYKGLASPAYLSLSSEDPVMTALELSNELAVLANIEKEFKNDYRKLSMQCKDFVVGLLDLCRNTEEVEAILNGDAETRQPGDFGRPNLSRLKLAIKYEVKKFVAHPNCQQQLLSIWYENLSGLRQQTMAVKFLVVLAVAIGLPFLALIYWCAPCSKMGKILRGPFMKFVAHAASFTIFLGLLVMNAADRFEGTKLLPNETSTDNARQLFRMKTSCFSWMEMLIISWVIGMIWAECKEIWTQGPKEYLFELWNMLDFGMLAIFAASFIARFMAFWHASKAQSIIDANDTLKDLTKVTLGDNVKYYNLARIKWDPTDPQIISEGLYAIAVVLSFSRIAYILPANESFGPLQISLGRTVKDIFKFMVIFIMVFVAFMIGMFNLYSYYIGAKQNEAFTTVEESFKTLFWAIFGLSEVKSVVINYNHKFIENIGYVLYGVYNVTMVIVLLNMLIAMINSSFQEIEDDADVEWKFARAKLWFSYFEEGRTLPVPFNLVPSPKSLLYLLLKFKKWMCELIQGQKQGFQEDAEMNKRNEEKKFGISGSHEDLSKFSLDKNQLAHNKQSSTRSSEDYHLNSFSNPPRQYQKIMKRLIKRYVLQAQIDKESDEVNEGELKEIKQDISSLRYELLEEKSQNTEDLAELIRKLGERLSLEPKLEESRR
Short transient receptor potential channel 4 (Mus musculus), sequence (Q9QUQ5 whole entry, looked up): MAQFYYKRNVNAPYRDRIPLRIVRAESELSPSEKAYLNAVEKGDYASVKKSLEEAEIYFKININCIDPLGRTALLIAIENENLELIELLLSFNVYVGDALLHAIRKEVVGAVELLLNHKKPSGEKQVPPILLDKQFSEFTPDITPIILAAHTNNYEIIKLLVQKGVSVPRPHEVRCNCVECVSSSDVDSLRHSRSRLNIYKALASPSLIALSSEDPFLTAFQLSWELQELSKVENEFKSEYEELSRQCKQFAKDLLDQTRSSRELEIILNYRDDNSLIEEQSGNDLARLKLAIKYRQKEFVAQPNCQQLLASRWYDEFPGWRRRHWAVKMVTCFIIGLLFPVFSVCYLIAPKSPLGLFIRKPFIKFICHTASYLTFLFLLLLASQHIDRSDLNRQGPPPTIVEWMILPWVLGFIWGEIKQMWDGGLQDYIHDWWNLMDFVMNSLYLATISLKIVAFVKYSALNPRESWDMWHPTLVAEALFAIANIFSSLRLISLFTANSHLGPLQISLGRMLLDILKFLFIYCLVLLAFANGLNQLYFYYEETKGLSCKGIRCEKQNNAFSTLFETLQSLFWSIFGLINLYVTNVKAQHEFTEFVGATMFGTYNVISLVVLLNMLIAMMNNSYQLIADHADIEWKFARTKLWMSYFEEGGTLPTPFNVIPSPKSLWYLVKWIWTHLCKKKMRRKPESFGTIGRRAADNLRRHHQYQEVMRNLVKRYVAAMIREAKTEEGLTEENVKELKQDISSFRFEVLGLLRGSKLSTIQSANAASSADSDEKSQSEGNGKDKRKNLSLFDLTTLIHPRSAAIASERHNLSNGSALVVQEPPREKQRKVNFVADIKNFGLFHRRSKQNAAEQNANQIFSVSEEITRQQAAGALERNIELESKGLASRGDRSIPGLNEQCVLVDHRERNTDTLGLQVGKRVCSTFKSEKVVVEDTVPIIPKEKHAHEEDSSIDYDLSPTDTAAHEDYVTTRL

Row | SMILES | activation [1] | outcome [2] | outcome [3] | outcome [4] | outcome [5] | outcome [6] | outcome [7] | outcome [8] | outcome [9] | activation [10] | outcome [11] | outcome [12] | outcome [13] | outcome [14] | outcome [15] | outcome [16] | activation [2] | activation [12] | activation [15] | outcome [10]
1 | CCCCN(CC)CCNc1c(N2CCN(C(=O)OCC)CC2)c(=O)c1=O | 155% (active) | inactive | inactive | inactive | inactive | inactive | inactive | inactive | inactive | 30.5% (active) | inactive | inactive | inactive | inactive | inactive | inactive | – | – | – | –
2 | COc1ccccc1/C=C/CN1CCCC(CCC(=O)NCc2ccc(F)c(F)c2)C1 (centres undefined) | 92% (active) | – | inactive | inactive | inactive | inactive | inactive | inactive | inactive | 43.5% (active) | inactive | – | inactive | inactive | inactive | inactive | 79% (active) | 35.2% (active) | – | –
3 | CC[C@@H](C)[C@H](CNC)NC[C@@H](Cc1cccc2ccccc12)NCCc1cccc(C(F)(F)F)c1 | 127% (active) | inactive | inactive | inactive | inactive | inactive | inactive | inactive | inactive | 29% (active) | inactive | – | inactive | inactive | – | inactive | – | 111% (active) | 25.7% (active) | –
4 | Cc1noc(C)c1S(=O)(=O)N1CCC(C(=O)NCCCN2CC(C)CC(C)C2)CC1 (centres undefined) | 99% (active) | – | inactive | inactive | inactive | inactive | inactive | inactive | inactive | – | inactive | – | inactive | inactive | inactive | inactive | 75% (active) | 28.5% (active) | – | inactive
5 | O=C(CC(=O)c1c(F)cccc1Cl)c1ccccc1O | 157% (active) | inactive | inactive | inactive | inactive | inactive | inactive | inactive | inactive | 37% (active) | inactive | – | inactive | inactive | – | inactive | – | 98.7% (active) | 33.3% (active) | –
6 | Cc1ccc2nc(N(CCCN(C)C)C(=O)c3ccc(S(=O)(=O)N4CCc5ccccc5C4)cc3)sc2c1 | 242% (active) | – | inactive | inactive | inactive | inactive | inactive | inactive | inactive | – | inactive | – | inactive | inactive | inactive | inactive | 75% (active) | 7.33% (active) | – | inactive
7 | Clc1cccc(OCCN2CCNCC2)c1 | 66% (active) | – | inactive | inactive | inactive | inactive | inactive | inactive | inactive | – | inactive | – | inactive | inactive | inactive | inactive | 54% (active) | 31.1% (active) | – | inactive
8 | CCOC(=O)C1(CCOc2ccccc2)CCN(Cc2cc(OC)ccc2OC)CC1 | 68% (active) | inactive | inactive | inactive | inactive | inactive | inactive | inactive | inactive | 118% (active) | inactive | inactive | inactive | inactive | inactive | inactive | – | – | – | –
9 | CCN1CCCC1CNC(=O)c1cc2c(OC)cccc2[nH]1 (centres undefined) | 136% (active) | inactive | inactive | inactive | inactive | inactive | inactive | inactive | inactive | 36.5% (active) | inactive | inactive | inactive | inactive | inactive | inactive | – | – | – | –
10 | O=C(CC1C(=O)NCCN1Cc1ccccc1C(F)(F)F)NCCc1ccccn1 (centres undefined) | 106% (active) | inactive | inactive | inactive | inactive | inactive | inactive | inactive | inactive | – | inactive | – | inactive | inactive | inactive | inactive | – | 26.7% (active) | – | inactive
11 | COc1ccc(CSCCN)cc1Cl | 108% (active) | inactive | inactive | inactive | inactive | inactive | inactive | inactive | inactive | – | inactive | – | inactive | inactive | inactive | inactive | – | 27.1% (active) | – | inactive
12 | CCn1c(CN2CCN(Cc3ccc(C)cc3)C(CCO)C2)nc2ccccc21 (centres undefined) | 129% (active) | – | inactive | inactive | inactive | inactive | inactive | inactive | inactive | 61.5% (active) | inactive | – | inactive | inactive | inactive | inactive | 73% (active) | 32.4% (active) | – | –
13 | Cc1csc2c(N3CCN(C(=O)Nc4ccccc4)CC3)ncnc12 | 99% (active) | inactive | inactive | inactive | inactive | inactive | inactive | inactive | inactive | – | inactive | – | inactive | inactive | inactive | inactive | – | 48.3% (active) | – | inactive
14 | CN(CCc1ccccn1)C1CC(=O)N(c2ccc(Cl)cc2)C1=O (centres undefined) | 195% (active) | – | inactive | inactive | inactive | inactive | inactive | inactive | inactive | – | inactive | – | inactive | inactive | inactive | inactive | 70% (active) | 102% (active) | – | inactive
